Source: PubChem BioAssay
ERK AVP block: blocks ERK signaling stimulated by vasopressin. AID 995. Potency, µM (top dose mostly 57.5 µM), for the others: top-dose activity, negative = inhibition, actives largely listed as inhibitors. 72,000 tested, 0.99% active. HEK293-V1b, vasopressin-stimulated pERK AlphaScreen; note: potency is the fitted concentration of half-maximal effect; % is set by controls: 0 for no effect and ±100 for the full control effect; nearly all actives have a fitted effect of over 55% in size
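V1b-HEK293 cells; cpd 30 min 37C; 25 nM vasopressin 5 min; lyse 10 min; AlphaScreen beads 5 hr RT. Normalized to DMSO basal and 25 nM vasopressin; AC50 by Hill fit.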
ALOX15 inhib: 15-hLO (ALOX15) enzyme inhibition. purified 15hLO-1, xylenol orange hydroperoxide absorbance. Potency, µM (doses to about 57.1 µM), without a hit: at the highest dose activity change, negative = inhibition, usual class: inhibitors. 74,000 tested, 1.4% active; note: potency is the fitted concentration of half-maximal effect; % is set by controls: 0 for no effect and ±100 for the full control effect; nearly all actives have a fitted effect of over 55% in size
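Purified human 15hLO-1 (40 nM final) in 25 mM Hepes pH 7.5, 0.01% Triton X-100 was preincubated with compound 15 min at room temperature, then reacted 6 min with 50 uM arachidonic acid; hydroperoxide detected by Fe-XO, 573/405 nm absorbance ratio.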
Tau fil binding: binds recombinant human tau filaments. P10636. recombinant tau filaments, thioflavin S fluorescence, 15 h; filaments grown with octadecylsulfate alongside compound. Potency, µM (titrated, usually from 57.1 µM), for inactives: at the top dose activity change, negative = inhibition. 71,000 tested, 2% active;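 note: potency is the fitted concentration of half-maximal effect; % is set by controls: 0 for no effect and ±100 for the full control effect; actives lower thioflavin S fluorescence by blocking filaments or displacing dye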
Target sequence (P10636 whole entry, looked up): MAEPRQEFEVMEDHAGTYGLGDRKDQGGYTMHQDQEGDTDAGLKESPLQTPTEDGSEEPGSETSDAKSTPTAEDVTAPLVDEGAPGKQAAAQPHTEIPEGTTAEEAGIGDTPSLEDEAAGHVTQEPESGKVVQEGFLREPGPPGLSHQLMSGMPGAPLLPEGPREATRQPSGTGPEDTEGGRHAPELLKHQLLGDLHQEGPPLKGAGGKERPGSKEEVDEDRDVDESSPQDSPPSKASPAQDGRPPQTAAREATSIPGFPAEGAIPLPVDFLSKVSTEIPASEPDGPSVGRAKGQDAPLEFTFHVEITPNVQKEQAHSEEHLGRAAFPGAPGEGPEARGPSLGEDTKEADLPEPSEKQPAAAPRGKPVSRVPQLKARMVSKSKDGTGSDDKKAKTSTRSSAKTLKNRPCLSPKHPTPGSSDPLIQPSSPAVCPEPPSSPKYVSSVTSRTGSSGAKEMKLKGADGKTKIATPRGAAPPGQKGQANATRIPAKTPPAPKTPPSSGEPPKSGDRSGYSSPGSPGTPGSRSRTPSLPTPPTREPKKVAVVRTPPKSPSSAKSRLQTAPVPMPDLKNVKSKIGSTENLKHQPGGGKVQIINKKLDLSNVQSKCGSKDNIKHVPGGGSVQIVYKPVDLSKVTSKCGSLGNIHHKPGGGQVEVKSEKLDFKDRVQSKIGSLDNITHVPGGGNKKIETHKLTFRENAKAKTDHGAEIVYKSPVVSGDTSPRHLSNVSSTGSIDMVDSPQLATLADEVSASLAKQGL
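His-tagged recombinant human tau (exons 2, 3, 10; 1 uM final) fibrillized with 30 uM sodium octadecylsulfate, 15 h at 37 C, in pH 7.4 HEPES buffer with 10 uM thioflavine S and 5 mM DTT. Reduced ThS fluorescence (450/510 nm) marks activity.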
Hsp90 Hop PPI: changes Hsp90-Hop TPR2A binding signal, up or down; Potency, µM (doses to about 57 µM), for the others: at the top dose activity change, negative = inhibition; AlphaScreen TPR2A-His6 binding biotin-Hsp90 C-terminal peptide; 71,000 tested, 0.44% active; active = well fitted curve in either direction with a large enough effect; inconclusive = small, poorly fitted or top-dose-only effect, or another doubt; note: potency is the fitted concentration of half-maximal effect; % is set by controls: 0 for no effect and ±100 for the full control effect
Pol III holo inh: inhibitors of bacterial DNA polymerase III holoenzyme. reconstituted DNA polymerase III holoenzyme replication, biochemical. Potency, µM (doses to about 57.1 µM), without a hit: at the top dose activity change, negative = inhibition. 71,000 tested, 0.25% active; note: potency is the fitted concentration of half-maximal effect; % is set by controls: 0 for no effect and ±100 for the full control effect
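Reconstituted *E. coli* holoenzyme (0.35 nM Pol III, 1 nM beta, 154 nM SSB, 2 nM primase) was preincubated with compound for 15 min at RT. Synthesis on 1.4 nM ssM13Gori ran 35 min, then was stopped with PicoGreen/EDTA and read as dsDNA fluorescence.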
TsaE inh: YjeE (TsaE) inhibition, E. coli; Potency, µM; 71,000 tested, 0.05% active; purified YjeE enzyme, qHTS inhibition assay
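Purified YjeE (10 uM) with BODIPY Texas Red-labeled ADP probe (2 uM); compounds pin-transferred, 15 min at room temperature. Binding inhibition read as decreased fluorescence polarization; ADP titration as control.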
* = called active by the depositor; i = inactive; ? = inconclusive; . = no result given; ! = repeats disagree; [ ] = another dose, or the depositor's remark. Rows were chosen to be rich in hits. Some 4.2% of all compounds tested hit in one or more screens of this group. Unless noted, calls come from the whole dose curve; as a rule, active = well fitted curve in the direction sought with a large enough effect; inconclusive = small, poorly fitted or top-dose-only effect, or another doubt; inactive = no such curve, though single readings can be large; an effect the other way counts as inactive or inconclusive.

SMILES | ERK AVP block | ALOX15 inhib | Tau fil binding | Hsp90 Hop PPI | Pol III holo inh | TsaE inh
CCCn1nnc(NC(=O)c2cc(Br)ccc2OC)n1 | -13% | -6% | -6% | -2% | -4% | i
Cc1ccc2cc3c(N)c(C(=O)N4CCOCC4)sc3nc2c1 | 1% | -14% | -18% | -2% | -11% | i
CN1CC[C@H](CN2c3ccccc3Sc3ccccc32)C1 | 7%[11.5 µM] | 5%[11.4 µM] | 4µM* | -1%[11 µM] | -3%[11.4 µM] | i
CCCCNc1cc(NC(C)=O)cc2cc(OC)c(OC)cc12 | ? | -9% | 25µM* | -20% | -6% | i
Cc1cc(O)ccc1Nc1nc2ccccc2nc1Nc1ccc(O)cc1C | 10% | 16µM* | 7.9µM* | -17% | 0% | i
Cc1ccc(-c2[nH]nc3c2C(c2ccoc2)C(C#N)=C(N)O3)cc1C (stereo not drawn) | -10% | 25µM* | -7% | -5% | -1% | i
N#CC1=C(N)SC2(CCCCC2)SC1c1ccccc1 (stereo not drawn) | -11% | 25µM* | 20µM* | -2% | 7% | i
CCOCCCn1c(=N)c(C(N)=S)cc2c(=O)n3cccc(C)c3nc21 | ? | ? | 159% | -23% | 25µM* | i
COc1ccc2cc3c(N)c(C(=O)N4CCCC4)sc3nc2c1 | -20% | ? | 20µM* | -5% | -11% | i
CC(c1nnc(SCC(=O)c2c(N)n(C)c(=O)n(C)c2=O)n1-c1ccc(Cl)cc1)N(C)C (stereo not drawn) | 40µM* | 5% | 5% | 2% | -2% | i
Cc1ccc(SCCNC(=O)CN2C(=O)c3ccccc3S2(=O)=O)cc1 | 7.9µM* | -8% | ? | -2% | -1% | i
CCOC(=O)c1cnc2c(C(F)(F)F)cccc2c1N1CCOCC1 | ? | -26% | 16µM* | -6% | -3% | i
CCS(=O)(=O)Nc1c(C(=O)OC)[nH]c2ccccc12 | 0% | 3% | -6% | -1% | -10% | i
O=C(CSc1nc2ccccc2[nH]1)c1ccc2c(c1)OCO2 | 28% | ? | 0% | 9% | 4% | i
CSc1ccc2c(c1)N(CCC1CCCCN1C)c1ccccc1S2 (stereo not drawn) | . | -12% | . | . | . | .
CCN(CC)CCOC(=O)c1c(C)oc2ccc(OC)cc12 | -3% | 9% | 25% | -3% | 0% | i
Clc1ccc([C@H](Cn2ccnc2)OCc2c(Cl)cccc2Cl)c(Cl)c1 | -6%[25.7 µM] | 45%[25.6 µM] | 65%[25.6 µM] | -8%[26 µM] | -5%[25.6 µM] | i
Cc1cccc(CNc2ncnc3ccc(-c4ccc(C(=O)N(C)C)cc4)cc23)c1 | 20µM* | -6% | 18% | ? | -6% | i
Cc1ccnc(NC(=O)C2CCN(S(=O)(=O)c3cccc4nsnc34)CC2)c1 | 4% | -4% | -86% | -11% | -5% | i
CCCc1ccc(OCC(O)CN2CCN(c3ccccc3)CC2)cc1 (stereo not drawn) | 11% | ? | 2% | -6% | 2% | i
Cc1ccc(CNC(=O)C2CNc3cc(C)ccc3O2)cc1 (stereo not drawn) | -28% | 1% | -5% | -10% | -9% | i
CC(C)(C)c1ccc(-c2nnc(SCCC#N)n2C2CCCC2)cc1 | 18% | ? | -7% | 8% | -1% | i
c1ccc(N2CCN(c3nc4cc5c(cc4s3)OCO5)CC2)cc1 | 2% | 13µM* | -1% | -3% | -9% | i
C=CCNC(=O)C(C#N)c1nc2ccccc2nc1N1CCN(Cc2ccccc2)CC1 (stereo not drawn) | -1% | -8% | 73% | -2% | -1% | i
N#CC1=C(N)Oc2n[nH]c(-c3ccccc3)c2C1c1cccnc1 (stereo not drawn) | 24% | -20% | -4% | 0% | -5% | i
SMILES | ERK AVP block | ALOX15 inhib | Tau fil binding | Hsp90 Hop PPI | Pol III holo inh | TsaE inh
Cc1cc(N)n2nc(-c3ccccc3)cc2n1 | -21% | 11% | 2% | -3% | -2% | i
CN(C)S(=O)(=O)N1CCN(CC(O)COc2ccc(C(=O)c3ccccc3)cc2)CC1 (stereo not drawn) | 32µM* | -13% | 44% | -4% | -2% | i
CCOCCOC(=O)C1=C(C)Nc2ccc(C)cc2S1 | 0% | ? | 13µM* | -23% | 0% | i
COc1ccc(-n2c(C)cc(C(=O)CSc3nn4c(=O)c(C(C)(C)C)nnc4s3)c2C)cc1 | -2% | -2% | 20µM* | -5% | -8% | i
CN(Cc1ccco1)c1nc(-c2ccc3c(c2)OCO3)nc2ccccc12 | -24% | -6% | -11% | 25% | -2% | i
CCN(CC)c1ccc(NC(=O)c2cccc(C)c2OC)c(C)c1 | 25µM* | ? | 25µM* | -20% | -1% | i
CCCCNC(=O)Nc1c(C(=O)OCC)[nH]c2ccccc12 | 3% | -3% | -2% | -3% | -6% | i
COCCOC(=O)C1=C(C)N=C2SCCC(=O)N2C1c1cc(Br)ccc1OC (stereo not drawn) | -4% | -1% | -9% | -18% | 2% | i
CCN(CC)C(=O)c1sc2nc(-c3ccncc3)[nH]c(=O)c2c1C | 13% | -6% | -15% | 0% | -3% | i
N#CCCN(Cc1cccnc1)C(=O)Nc1cccc(Cl)c1 | -10% | 8% | -2% | -1% | -4% | i
CC(C)(C)c1nn(-c2ccccc2)c2[nH]c(=O)c(CNCc3ccco3)cc12 | -27% | 6% | -20% | -10% | -9% | i
O=C(Nc1cccc(F)c1)N1CC=C(n2c(=O)[nH]c3ccccc32)CC1 | 20µM* | -28% | 5% | 5% | 3% | i
OC(CN(c1ccccc1)c1ccccc1)Cn1cnc2ccccc21 (stereo not drawn) | ? | 16% | 13µM* | -23% | 5% | i
N#CCCN1CCN(C(=S)c2ccc(-c3ccc(Cl)c(Cl)c3)o2)CC1 | -10% | ? | 13µM* | ? | 25% | i
COc1ccc2[nH]c(=O)c(CN(Cc3nnnn3Cc3ccc(F)cc3)CC3CCCO3)cc2c1 (stereo not drawn) | -12% | 25µM* | 64% | -2% | -5% | i
NC(=O)CC[C@@H](N)C(=O)O | -8% | 9% | 3% | -8% | -5% | i
O=C(CC1=NCCNC(c2ccccc2)C1)c1ccccc1O (stereo not drawn) | -15% | -23% | ? | 5% | -4% | i
O=C(Nc1cccc(F)c1)N1CCCC2(CCN(C(=O)c3ccco3)CC2)C1 | -22% | 0.32µM* | 5% | 1% | -10% | i
Cc1nc(N2CCOCC2)c2cc(-c3ccccc3)sc2n1 | 16µM* | -14% | 47% | 20% | -11% | i
c1coc(-c2ncc[nH]2)c1 | -7% | 3% | 6% | -3% | -6% | i
CC1(C)CC(=O)C2=C(C1)OC(N)=C(C#N)C2c1cccc(OC(=O)c2ccco2)c1 (stereo not drawn) | 10% | -16% | -4% | -5% | -4% | i
